# Screens: PubChem, University of Kansas High Throughput Screening Laboratory
# mHTT-CaM PPI inh – inhibitors of human mutant huntingtin-calmodulin interaction. P42858. AlphaScreen His-mHTT/GST-CaM binding, luminescence. inhibition, % at 15 µM. hit rate 3.6% among 190,000
# Target sequence (P42858 whole entry, looked up, change not shown): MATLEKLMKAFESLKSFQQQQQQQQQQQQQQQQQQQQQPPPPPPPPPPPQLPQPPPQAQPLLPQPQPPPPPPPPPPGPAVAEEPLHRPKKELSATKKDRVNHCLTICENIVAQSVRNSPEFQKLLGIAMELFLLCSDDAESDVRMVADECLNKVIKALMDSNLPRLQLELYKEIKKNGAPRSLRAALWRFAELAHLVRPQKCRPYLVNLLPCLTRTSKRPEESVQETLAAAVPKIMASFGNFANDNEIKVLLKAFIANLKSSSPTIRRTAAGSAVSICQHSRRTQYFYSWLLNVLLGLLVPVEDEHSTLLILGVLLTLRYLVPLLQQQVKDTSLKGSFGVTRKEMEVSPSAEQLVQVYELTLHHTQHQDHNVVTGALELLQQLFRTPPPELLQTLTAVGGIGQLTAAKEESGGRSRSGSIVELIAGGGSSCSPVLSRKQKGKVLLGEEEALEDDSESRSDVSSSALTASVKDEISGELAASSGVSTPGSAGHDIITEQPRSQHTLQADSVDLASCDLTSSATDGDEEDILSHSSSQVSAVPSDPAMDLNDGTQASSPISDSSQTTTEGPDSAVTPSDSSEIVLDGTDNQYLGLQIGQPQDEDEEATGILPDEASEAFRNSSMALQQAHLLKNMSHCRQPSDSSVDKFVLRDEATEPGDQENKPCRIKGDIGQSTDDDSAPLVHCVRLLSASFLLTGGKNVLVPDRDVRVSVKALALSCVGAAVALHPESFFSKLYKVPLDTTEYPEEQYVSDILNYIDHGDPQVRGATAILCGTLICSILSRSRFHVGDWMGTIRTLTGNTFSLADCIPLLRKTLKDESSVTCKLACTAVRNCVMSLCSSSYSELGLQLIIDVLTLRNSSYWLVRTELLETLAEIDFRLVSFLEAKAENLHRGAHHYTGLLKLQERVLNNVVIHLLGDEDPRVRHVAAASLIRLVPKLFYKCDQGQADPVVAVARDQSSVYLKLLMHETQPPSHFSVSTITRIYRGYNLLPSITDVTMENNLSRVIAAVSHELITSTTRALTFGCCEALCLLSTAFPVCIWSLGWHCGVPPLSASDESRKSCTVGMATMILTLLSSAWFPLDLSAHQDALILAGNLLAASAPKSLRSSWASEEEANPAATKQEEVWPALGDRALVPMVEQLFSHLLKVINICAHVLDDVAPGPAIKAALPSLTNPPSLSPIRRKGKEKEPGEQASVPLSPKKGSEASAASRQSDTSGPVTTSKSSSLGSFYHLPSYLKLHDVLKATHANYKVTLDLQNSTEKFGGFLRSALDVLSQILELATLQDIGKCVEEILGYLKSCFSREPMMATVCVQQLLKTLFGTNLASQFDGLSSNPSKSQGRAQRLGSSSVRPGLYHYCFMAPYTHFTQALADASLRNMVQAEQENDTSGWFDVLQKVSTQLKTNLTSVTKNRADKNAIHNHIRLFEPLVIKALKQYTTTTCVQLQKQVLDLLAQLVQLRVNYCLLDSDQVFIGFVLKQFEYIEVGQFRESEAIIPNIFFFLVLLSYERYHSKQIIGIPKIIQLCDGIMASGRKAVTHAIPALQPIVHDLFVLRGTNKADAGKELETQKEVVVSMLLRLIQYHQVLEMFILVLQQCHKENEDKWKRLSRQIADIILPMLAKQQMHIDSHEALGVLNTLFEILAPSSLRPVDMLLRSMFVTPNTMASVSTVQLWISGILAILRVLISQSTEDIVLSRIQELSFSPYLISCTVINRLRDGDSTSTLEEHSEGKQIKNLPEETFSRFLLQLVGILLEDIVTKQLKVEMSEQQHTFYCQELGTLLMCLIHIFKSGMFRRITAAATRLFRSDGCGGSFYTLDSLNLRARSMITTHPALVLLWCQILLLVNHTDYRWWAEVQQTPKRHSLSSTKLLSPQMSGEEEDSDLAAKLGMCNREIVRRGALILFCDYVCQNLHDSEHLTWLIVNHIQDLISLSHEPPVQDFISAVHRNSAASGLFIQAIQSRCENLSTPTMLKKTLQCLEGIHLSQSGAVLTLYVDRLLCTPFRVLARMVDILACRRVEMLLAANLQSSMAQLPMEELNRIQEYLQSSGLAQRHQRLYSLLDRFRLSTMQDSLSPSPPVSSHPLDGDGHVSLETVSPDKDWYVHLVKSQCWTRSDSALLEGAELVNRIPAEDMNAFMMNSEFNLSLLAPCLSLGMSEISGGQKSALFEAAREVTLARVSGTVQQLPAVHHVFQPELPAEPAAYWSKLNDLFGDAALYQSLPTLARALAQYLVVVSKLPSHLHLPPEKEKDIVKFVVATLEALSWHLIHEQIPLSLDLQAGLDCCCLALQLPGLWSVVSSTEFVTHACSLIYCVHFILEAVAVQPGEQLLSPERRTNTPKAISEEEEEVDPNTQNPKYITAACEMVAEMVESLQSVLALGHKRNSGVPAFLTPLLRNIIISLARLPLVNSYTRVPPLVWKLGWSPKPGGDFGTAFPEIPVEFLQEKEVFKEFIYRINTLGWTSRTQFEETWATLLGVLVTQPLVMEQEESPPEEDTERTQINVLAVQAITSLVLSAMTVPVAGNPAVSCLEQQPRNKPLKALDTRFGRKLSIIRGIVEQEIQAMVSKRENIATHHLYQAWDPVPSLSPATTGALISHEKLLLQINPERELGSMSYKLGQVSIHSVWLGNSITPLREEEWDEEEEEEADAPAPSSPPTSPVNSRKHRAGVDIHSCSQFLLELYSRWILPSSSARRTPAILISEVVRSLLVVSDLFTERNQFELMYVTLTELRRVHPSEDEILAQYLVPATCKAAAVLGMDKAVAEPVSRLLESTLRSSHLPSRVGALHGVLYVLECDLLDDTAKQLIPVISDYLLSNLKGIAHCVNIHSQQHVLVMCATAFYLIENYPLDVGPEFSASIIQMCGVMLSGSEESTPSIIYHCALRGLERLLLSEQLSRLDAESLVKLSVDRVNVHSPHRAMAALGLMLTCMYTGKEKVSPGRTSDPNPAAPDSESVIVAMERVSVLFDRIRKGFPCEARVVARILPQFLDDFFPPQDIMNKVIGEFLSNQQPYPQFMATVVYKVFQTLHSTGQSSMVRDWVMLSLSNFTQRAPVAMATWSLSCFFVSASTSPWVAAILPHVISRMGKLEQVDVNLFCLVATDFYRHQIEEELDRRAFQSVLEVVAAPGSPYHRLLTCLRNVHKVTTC
# Pf apPOL block – Pf-apPOL DNA polymerase inhibition | inhibition, % at 10 µM | hit rate 0.25% among 210,000 | AID 1794808 | Recombinant Pf-apPOL, molecular beacon fluorescence, 1.5 h
# Numbers stand for hits; n = inactive; x = no result given. Compounds with a hit are over-represented: about 3.6% of the library has one in this group of screens. Rule as the data show it: active = inhibition above about 50%; inactive = the rest.
SMILES,mHTT-CaM PPI inh,Pf apPOL block
Brc1ccc(-c2csc(Nc3ncccn3)n2)cc1,n,n
Cc1nc2nc(CC(=O)NCc3ccccc3)nn2c(C)c1Cc1cccc(Cl)c1,63,n
COc1ccc(C2=NC(c3ccc(OC)c(OC)c3)NC(c3ccccc3O)C2)cc1 (stereo not drawn),53,n
COc1ccccc1/C=C/C=c1\sc2nc(-c3ccccc3)nn2c1=O,n,n
Cc1ccc(C2CC(C(F)(F)F)n3nc(C(=O)NCCc4ccccc4)cc3N2)cc1 (stereo not drawn),n,n
Cc1ccc(-n2nc(C)c3sc(N4CCCN(C(=O)c5ccc(F)cc5)CC4)nc32)cc1,n,n
COc1ccccc1NC1OC(=O)c2ccccc21 (stereo not drawn),n,n
Cc1ccccc1C(=O)CC(=O)c1ccccc1O,50,n
CCNC(=O)c1cc2sc(C)cc2n1CC,n,n
N#CC1=C(N)C(C#N)(C#N)C(c2ccc(O)cc2)C2CCCC=C12 (stereo not drawn),n,n
CCSC1=N/C(=C/c2ccc(N(CC)CC)cc2OC)C(=O)S1,84,n
CN(C)c1ccc(NC(=O)c2cccc(I)c2)cc1,80,n
CCOc1ccc(C(=O)N2CC(=O)Nc3ccc(C)cc3C2c2ccc(F)cc2)cc1OCC (stereo not drawn),65,n
COc1ccc2c(c1)NC1(CCN(C(=O)Cc3cccc(F)c3)CC1)c1cccn1-2,73,n
Cc1ccc2[nH]c3c(c2c1)CCC1C3=NNC1c1ccco1 (stereo not drawn),79.0,n
CCn1c(C2CCN(C(=O)c3ccc(OC)cc3)C2)nc2cccnc21 (stereo not drawn),n,n
CC(C)N1CCN(C(=O)C2CCN(c3cnn(Cc4ccccc4)c(=O)c3)CC2)CC1,n,n
COc1cccc(NC(=O)c2ccc([N+](=O)[O-])c(C)c2)c1,n,n
COc1cccc(Nc2nc(Cl)ccc2[N+](=O)[O-])c1,71.0,n
COc1ncc(C(=O)Nc2ccccc2C)c(C)n1,n,n
COc1ccccc1N(C)c1cc2c(c3c1ccn3C)C1CCC2O1 (stereo not drawn),67,n
COc1cc(C2C(C#N)=C(N)Oc3c2oc(CO)cc3=O)cc(OC)c1OC (stereo not drawn),n,n
C[C@H]1C(c2ccc(F)cc2)=NN(c2ccccc2)[C@@H]1CO,n,n
O[C@H]1C[C@H](c2ccc(Cl)cc2)N(CC2CCCCC2)C[C@@H]1n1cc(C2CC2)nn1,80,n
CC(=O)c1cccc(NC(=O)C2CC(=O)N(c3ccc4c(c3)CCN4C(C)=O)C2)c1 (stereo not drawn),n,n
SMILES,mHTT-CaM PPI inh,Pf apPOL block
Cc1ccccc1-c1cc(-c2ccccc2O)n[nH]1,52,n
Cc1cccc(N(C)C(=O)CN2C(=O)NC3(CCC(C(C)(C)C)CC3)C2=O)c1 (stereo not drawn),n,n
O=c1[nH]c2ccc(N=Cc3cc(O)ccc3Br)cc2[nH]1,n,n
COc1ccccc1C1=NN(C(=O)CN2CCCCC2)C(c2cc(C)ccc2C)C1 (stereo not drawn),100.4,n
O=C(Nc1ccc(-n2nncc2-c2ccccc2)cc1)c1cccs1,n,n
O=C(Nc1ccc(Br)cc1)c1nc[nH]c1C(=O)O,80,n
O=C(c1ccc(Cl)cc1)N1CCC(n2c(-c3ccco3)nc3cccnc32)C1 (stereo not drawn),76.9,n
CCNC(=O)c1ccc2c3c(onc13)-c1ccccc1C2=O,51,n
COc1ccc(-c2c3c(=O)n(C)c(=O)n(C)c3cn2Cc2ccccc2)cc1,n,n
COC(=O)C1CC(C(=O)OC)CC(C(=O)OC)C1 (stereo not drawn),n,x
O=C(NCCc1csc(C2CCCN(C(=O)CC3CCCC3)C2)n1)C1CC1 (stereo not drawn),n,n
Cc1nc(C2CCN(Cc3ccccn3)CC2)n[nH]1,98.8,n
CC1=NN(c2ccccc2)C(=O)/C1=C\c1cc(C)n(-c2cccc([N+](=O)[O-])c2)c1C,n,n
COc1ccc(-c2csc(Nc3cccc(O)c3)n2)cc1,89,n
O=C1CSC(c2ccccc2[N+](=O)[O-])N1Cc1ccccc1 (stereo not drawn),n,n
O=C(NCc1csc(C2CCN(C(=O)c3ccccc3)CC2)n1)C1CC1,n,n
Cc1cc(NC(=O)Cn2cnc(-c3cccs3)cc2=O)sn1,n,n
CC(NS(=O)(=O)c1ccccc1[N+](=O)[O-])c1ccccc1 (stereo not drawn),n,n
Cc1cccc(CNC(=O)C2CCN(c3cncnc3N3CCCC3)CC2)c1,n,n
Cc1ccccc1/C=C1/SC(=Nc2ccccc2)NC1=O,n,n
Cc1ccc(Cl)cc1NC(=O)N1CC2CCCN2c2ccccc21 (stereo not drawn),n,n
O=C(c1ccc(F)cc1Cl)N1CCC2(CC1)NC(=O)N(Cc1ccc(F)cc1)C2=O,n,n
Cc1nc2c(C(=O)NCc3ccco3)cnn2c(C)c1Cc1cccc(Cl)c1,n,n
O=C1C[C@H]2C=CCc3cccc(c32)CN1Cc1ccc(F)cc1,n,n
COc1ccc(Cl)cc1NC(=O)C1CCN(c2nccc3sccc23)CC1,100,n
SMILES,mHTT-CaM PPI inh,Pf apPOL block
Cc1cccc(N2CCCC2=Nc2ccccc2C#N)c1,n,n
COc1ccc(NC(=O)C2=C(C)NC(=O)NC2c2cccs2)c(OC)c1 (stereo not drawn),n,n
COc1cccc(C2CC(c3ccccc3Cl)n3nc(N)nc3N2)c1 (stereo not drawn),n,n
COc1cc(CCCO)cc(-c2cc(CCCO)cc(OC)c2O)c1O,n,n
COc1cc(/C=C2/C(=O)N(c3ccc(Cl)c(Cl)c3)N=C2C)cc(OC)c1OC,n,n
COc1cccc(C(=O)Nc2c3c(nn2-c2cccc(C)c2C)CSC3)c1,n,n
COc1ccc(C2CC(=O)C=C(Nc3cc(Cl)ccc3O)C2)cc1 (stereo not drawn),n,n
O=C(Nc1cccc(Cl)c1)N1CCn2cccc2C1Cc1ccccc1 (stereo not drawn),91.7,n
Oc1c(C=Nc2cccc(Cl)c2)[nH]c2ccc(Br)c(Cl)c12,n,n
COc1ccc([N+](=O)[O-])cc1NC(=O)C1CCCCC1,n,n
CC(C)c1cc(C2CCCN2Cc2cccc(F)c2)no1 (stereo not drawn),n,n
COc1ccc(Br)cc1CN1CCCC1c1c(C)noc1C (stereo not drawn),n,n
Fc1ccc(CN2CCN(c3ncccn3)CC2)c(F)c1,n,n
COc1ccc(C2/C=C\CN(C(=O)C3CCCCC3)[C@@H](Cc3ccccc3)C(=O)N2Cc2ccc(F)cc2)cc1 (stereo partly drawn),n,n
CC(CCc1ccccc1)NC(=O)CC(C(=O)N1CCc2ccccc21)n1ccnc1 (stereo not drawn),n,n
O=C(c1cccs1)N1CCCC(c2ccnc(Nc3cccc(F)c3)n2)C1 (stereo not drawn),93,n
Cn1c(C2CCN(C(=O)c3ccc(Cl)cc3)C2)nc2cccnc21 (stereo not drawn),n,n
CCCCSc1nc2c(c(C(F)(F)F)c1C#N)CC(C)CC2 (stereo not drawn),n,x
CCOc1cc(C=O)ccc1OCc1cccc(Cl)c1,n,n
CCc1ccc(NC(=O)N2CCC3(CC2)Nc2cc(F)ccc2-n2cccc23)cc1,72.0,n
O=S1(=O)N[C@@H](Cc2ccccc2)COc2cccc(N3CCN(Cc4ccccc4F)CC3)c21,89,n
CC(=O)c1c(C(C)=O)c(C)n(CCc2c[nH]c3ccccc23)c1C,n,n
Cc1c(Cl)cccc1S(=O)(=O)NCC(O)c1ccc(C(F)(F)F)cc1 (stereo not drawn),68,n
Cc1ccc(C2Oc3ccccc3C3=C2C(c2cccs2)n2ncnc2N3)cc1 (stereo not drawn),n,n
CCOC(=O)N1CCC(NC(=O)Cc2sc(-c3ccccc3)nc2C)CC1,n,n
CC(C)C1C(=O)N(Cc2cn(Cc3ccco3)nn2)CCS(=O)(=O)N1Cc1ccc(-c2ccc(Cl)c(Cl)c2)cc1 (stereo not drawn),83,n
Cc1ccc(NC(=O)C2CC(=O)N(CCc3c[nH]c4ccc(Cl)cc34)C2)cc1C (stereo not drawn),100,n
